The text below walks through data of PubChem BioAssay (NCATS).

Results filed as inconclusive are left out. Active and inactive are the calls of the source. Unless noted, calls come from the whole dose curve; as a rule, active = well fitted curve in the direction sought with a large enough effect; inconclusive = small, poorly fitted or top-dose-only effect, or another doubt; inactive = no such curve, though single readings can be large; an effect the other way counts as inactive or inconclusive.

In test [1] the target is Calcium and integrin-binding protein 1 (Homo sapiens) (UniProt Q99828). Kind of test: Primary qHTS for Identification of Calcium Integrin Binding Protein 1 (CIB1) Competitor (AID 1508620).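 Note: GST tagged CIB1 binding a fluorescein labelled alphaIIb integrin peptide tracer; top concentration of the series differs between compounds; % is set by controls: 0 for no effect and ±100 for the full control effect.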 An outline of the steps: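 Fluorescence polarization competition: CIB1-GST (1 uM final) preincubated with compound 15 min at room temperature, then FITC-labeled alphaIIb peptide (100 nM final) added for another 15 min. Polarization read at Ex 480/Em 540.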

A short description of test [2]: Primary qHTS for small molecule stabilizers of the endoplasmic reticulum resident proteome: Secreted ER Calcium Modulated Protein (SERCaMP) assay (AID 1508630). Note: % is set by controls: 0 for no effect and ±100 for the full control effect. The procedure, abridged: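 The SH-SY5Y reporter protocol was run at 3 concentrations up to 38.3 uM (primary) or 11 concentrations (follow-up): 16 h compound, 100 nM thapsigargin for 4 h, then extracellular luciferase luminescence.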
For orientation: qHTS replaces the single test concentration by a dilution series.

Test [3] is described as follows: A High-Content qHTS Against Drug Library for the Identification of Small Molecules that Inhibit DYT1 Early Onset Primary Dystonia-Associated Cell Pathology (AID 1645839; calls by dose curve). The procedure, abridged:
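Induced EGFP-delE TorsinA cells are imaged after 48 h of compound treatment. Punctate fusion-protein distribution gives the %pathology value, while nuclei counts flag toxicity. Wild-type EGFP-hTOR1A cells define the normal pattern.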

A short description of test [4]: Cytotoxicity counterscreen for inhibitors of SARS-CoV-2 cell entry (AID 1645845; calls by dose curve; note: nearly all actives have a fitted effect of over 50% in size). An outline of the steps:
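After a 15 min room-temperature ATPLite 1step step, luminescence reflected ATP remaining in HEK293-ACE2 cells exposed to compound for 1 h plus 48 h at 37 C, with percent activity set by cell and no-cell controls.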
In general terms: A counterscreen serves to expose hits that act by an unwanted route or on another target.

Test [5] in a line: Primary qHTS to identify inhibitors of SARS-CoV-2 cell entry (AID 1645846; calls by dose curve; note: nearly all actives have a fitted effect of over 45% in size). The following applies: activity change, negative = inhibition: at 57.1 µM (top of the series) unless noted. The procedure, abridged: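 Inhibition of spike-mediated entry was scored in human ACE2-transfected Expi293F cells. Particles were MLV-pseudotyped with Wuhan-Hu-1 S carrying a 19-aa C-terminal deletion; signal was luciferase after two days, scaled between spike PP and fusion-protein-free PP.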

Test [6] is described as follows: Primary qHTS for inhibitors of nuclear receptor binding SET domain protein 2 (NSD2) in an RCH-ACV wild type WT cells (2C) (AID 1645877). Note: nearly all actives have a fitted effect of over 70% in size. Note: potency is the fitted concentration of half-maximal effect.
The target in test [7] is Cytochrome P450 2C9 (Homo sapiens) (UniProt P11712). As to the kind of experiment: Cytochrome P450 family 2 subfamily C member 9 (CYP2C9) small molecule antagonists: luciferase biochemical (cell-free) qHTS assay (AID 1645842; active = well fitted curve in the direction sought with a large enough effect in the repeat runs; an effect the other way counts as inactive or inconclusive; note: % is set by controls: 0 for no effect and ±100 for the full control effect; nearly all actives have a fitted effect of over 55% in size). The procedure, abridged: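 P450-Glo CYP2C9 system: proluciferin substrate with enzyme in mix containing 0.4% BSA, 10 min at room temperature, then NADPH regeneration solution added and incubated 1 h at 37C. Detection reagent stopped reaction; luminescence read after 20 min as RLU.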

In test [8] the target is Cytochrome P450 3A4 (Homo sapiens) (UniProt P08684). Kind of test: Cytochrome P450 family 3 subfamily A member 4 (CYP3A4) small molecule antagonists: luciferase qHTS assay (AID 1645841; active = well fitted curve in the direction sought with a large enough effect in the repeat runs; an effect the other way counts as inactive or inconclusive; note: nearly all actives have a fitted effect of over 45% in size). An outline of the steps:
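P450-Glo CYP3A4 enzyme with proluciferin substrate was preincubated with DMSO-dissolved compounds for 10 min at room temperature. NADPH regeneration solution started a 1 h reaction. Detection reagent stopped it, and luminescence was read after 20 min.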

A short description of test [9]: Primary qHTS for inhibitors of nuclear receptor binding SET domain protein 2 (NSD2) in an isogenic RCH-ACV NSD2 p.E1099K mutant (9B) (AID 1645876). Note: nearly all actives have a fitted effect of over 70% in size. Note: potency is the fitted concentration of half-maximal effect.
Test [10] has as its target Cytochrome P450 2D6 (Homo sapiens) (UniProt P10635). Kind of test: Cytochrome P450 family 2 subfamily D member 6 (CYP2D6) small molecule antagonists: luciferase biochemical (cell-free) qHTS assay (AID 1645840; active = well fitted curve in the direction sought with a large enough effect in the repeat runs; an effect the other way counts as inactive or inconclusive; note: nearly all actives have a fitted effect of over 55% in size; note: potency is the fitted concentration of half-maximal effect; for activity change, negative = inhibition: % is set by controls: 0 for no effect and ±100 for the full control effect). An outline of the steps:
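P450-Glo CYP2D6 system: proluciferin substrate converted by enzyme to luciferin, read by luminescence proportional to activity. Enzyme-substrate mix with compound 10 min at room temperature, then NADPH regeneration 1 h before detection reagent.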

Test [11] concerns the target N-terminal Xaa-Pro-Lys N-methyltransferase 1 (Homo sapiens) (UniProt Q9BV86). Kind of test: Confirmatory qHTS for Inhibitors of N-terminal methyltransferase 1 (NTMT1): MTaseGlo Assay (AID 1645874).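 Note: luminescence from SAH made as NTMT1 methylates SPKRIA peptide using SAM; 0% = DMSO control and -100% = no-enzyme control; nearly all actives have a fitted effect of over 65% in size.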 The procedure, abridged:
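SPKRIA peptide at 1 uM was methylated by 125 nM NTMT1 using 100 uM SAM over 30 min at room temperature, following a 15 min compound preincubation. Product SAH was detected luminescently.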

Test [12] can be described thus: VSVG counterscreen qHTS to identify inhibitors of SARS-CoV-2 cell entry (AID 1645847; calls by dose curve; note: potency is the fitted concentration of half-maximal effect; nearly all actives have a fitted effect of over 65% in size). An outline of the steps:
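Luminescence from a luciferase reporter, normalised to bald particle and VSV-G pseudotyped particle wells, is the read-out. Cells are HEK293 expressing human ACE2, exposed to compound 1 h before a 48 h particle infection at 37 °C.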

The target in test [13] is Rap guanine nucleotide exchange factor 3 (Homo sapiens) (UniProt O95398). As to the kind of experiment: Confirmatory qHTS for antagonist of cAMP-regulated guanine nucleotide exchange factor 3 (EPAC1) (AID 1645880).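 Note: plate controls were DMSO only for no effect and full effect of the ATA control for full effect; nearly all actives have a fitted effect of over 55% in size.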 An outline of the steps: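 Released BODIPY-GDP fluoresces less than Rap1-bound BODIPY-GDP; the signal is followed at 480/540 nm at 5-min intervals over 30 min, after 5 min at room temperature. Reactions contain 100 nM EPAC1, 250 nM RAP1B-BODIPY-GDP and 50 uM GDP; results are normalized to ATA and DMSO.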

For test [14] the target is unchanged. As to the kind of experiment: Confirmatory qHTS for agonist of cAMP-regulated guanine nucleotide exchange factor 3 (EPAC1) (AID 1645881).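 Note: EPAC1 catalysed release of BODIPY-GDP from Rap1B seen as fluorescence loss; 100% = effect of cAMP agonist control; nearly all actives have a fitted effect of over 75% in size.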
Test [15] concerns the target Rap guanine nucleotide exchange factor 4 (Homo sapiens) (UniProt Q8WZA2). Kind of test: Confirmatory qHTS for agonist of cAMP-regulated guanine nucleotide exchange factor 4 (EPAC2) (AID 1645884).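 Note: nucleotide exchange releases bodipy-GDP from Rap1 and this lowers its fluorescence; % is set by controls: 0 for no effect and ±100 for the full control effect; nearly all actives have a fitted effect of over 65% in size.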

Cytochrome P450 2C9 (Homo sapiens), sequence (P11712 whole entry, looked up): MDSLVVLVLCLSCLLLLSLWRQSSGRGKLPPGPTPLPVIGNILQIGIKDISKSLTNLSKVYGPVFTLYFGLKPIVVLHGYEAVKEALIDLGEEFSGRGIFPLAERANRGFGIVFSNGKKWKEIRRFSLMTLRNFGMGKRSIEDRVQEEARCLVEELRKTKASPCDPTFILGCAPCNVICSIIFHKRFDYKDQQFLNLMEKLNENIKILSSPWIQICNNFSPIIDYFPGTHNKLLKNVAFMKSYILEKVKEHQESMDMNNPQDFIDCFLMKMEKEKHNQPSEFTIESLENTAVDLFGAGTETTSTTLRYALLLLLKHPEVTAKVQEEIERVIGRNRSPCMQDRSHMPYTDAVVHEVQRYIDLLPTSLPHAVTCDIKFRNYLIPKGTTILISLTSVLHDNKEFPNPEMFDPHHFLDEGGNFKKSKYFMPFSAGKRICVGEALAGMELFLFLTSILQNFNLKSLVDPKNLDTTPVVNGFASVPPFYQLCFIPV
Calcium and integrin-binding protein 1 (Homo sapiens), sequence (Q99828 whole entry, looked up): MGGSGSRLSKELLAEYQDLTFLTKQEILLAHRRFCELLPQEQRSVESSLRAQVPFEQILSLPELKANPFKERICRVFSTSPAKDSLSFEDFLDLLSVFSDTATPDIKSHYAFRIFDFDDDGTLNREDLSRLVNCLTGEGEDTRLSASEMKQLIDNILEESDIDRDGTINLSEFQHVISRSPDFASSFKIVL
Cytochrome P450 2D6 (Homo sapiens), sequence (P10635 whole entry, looked up): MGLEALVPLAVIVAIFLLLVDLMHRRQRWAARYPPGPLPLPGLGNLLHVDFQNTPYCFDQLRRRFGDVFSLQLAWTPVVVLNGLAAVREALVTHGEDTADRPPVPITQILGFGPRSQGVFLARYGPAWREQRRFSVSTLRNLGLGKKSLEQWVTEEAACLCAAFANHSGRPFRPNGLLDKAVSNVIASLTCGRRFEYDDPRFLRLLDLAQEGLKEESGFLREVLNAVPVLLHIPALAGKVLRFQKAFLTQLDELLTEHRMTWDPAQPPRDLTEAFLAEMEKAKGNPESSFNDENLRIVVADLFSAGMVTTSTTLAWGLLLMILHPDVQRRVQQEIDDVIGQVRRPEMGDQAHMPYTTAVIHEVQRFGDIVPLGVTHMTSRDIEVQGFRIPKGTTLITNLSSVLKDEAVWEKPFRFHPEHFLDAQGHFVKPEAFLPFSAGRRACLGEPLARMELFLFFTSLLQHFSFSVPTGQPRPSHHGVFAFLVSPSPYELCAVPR
Cytochrome P450 3A4 (Homo sapiens), sequence (P08684 whole entry, looked up): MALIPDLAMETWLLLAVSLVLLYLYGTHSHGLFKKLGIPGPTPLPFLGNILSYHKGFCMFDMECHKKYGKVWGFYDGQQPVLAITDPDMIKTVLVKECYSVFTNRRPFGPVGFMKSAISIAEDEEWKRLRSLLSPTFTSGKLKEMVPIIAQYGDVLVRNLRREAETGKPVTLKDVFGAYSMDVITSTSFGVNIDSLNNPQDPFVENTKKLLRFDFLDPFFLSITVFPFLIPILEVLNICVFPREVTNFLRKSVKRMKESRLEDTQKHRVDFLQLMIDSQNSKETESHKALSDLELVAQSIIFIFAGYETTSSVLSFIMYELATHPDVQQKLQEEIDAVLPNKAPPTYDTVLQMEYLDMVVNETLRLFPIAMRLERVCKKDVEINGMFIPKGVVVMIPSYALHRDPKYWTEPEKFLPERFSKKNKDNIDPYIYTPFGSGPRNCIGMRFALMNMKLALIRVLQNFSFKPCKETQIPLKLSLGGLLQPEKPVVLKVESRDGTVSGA
Rap guanine nucleotide exchange factor 3 (Homo sapiens), sequence (O95398 whole entry, looked up): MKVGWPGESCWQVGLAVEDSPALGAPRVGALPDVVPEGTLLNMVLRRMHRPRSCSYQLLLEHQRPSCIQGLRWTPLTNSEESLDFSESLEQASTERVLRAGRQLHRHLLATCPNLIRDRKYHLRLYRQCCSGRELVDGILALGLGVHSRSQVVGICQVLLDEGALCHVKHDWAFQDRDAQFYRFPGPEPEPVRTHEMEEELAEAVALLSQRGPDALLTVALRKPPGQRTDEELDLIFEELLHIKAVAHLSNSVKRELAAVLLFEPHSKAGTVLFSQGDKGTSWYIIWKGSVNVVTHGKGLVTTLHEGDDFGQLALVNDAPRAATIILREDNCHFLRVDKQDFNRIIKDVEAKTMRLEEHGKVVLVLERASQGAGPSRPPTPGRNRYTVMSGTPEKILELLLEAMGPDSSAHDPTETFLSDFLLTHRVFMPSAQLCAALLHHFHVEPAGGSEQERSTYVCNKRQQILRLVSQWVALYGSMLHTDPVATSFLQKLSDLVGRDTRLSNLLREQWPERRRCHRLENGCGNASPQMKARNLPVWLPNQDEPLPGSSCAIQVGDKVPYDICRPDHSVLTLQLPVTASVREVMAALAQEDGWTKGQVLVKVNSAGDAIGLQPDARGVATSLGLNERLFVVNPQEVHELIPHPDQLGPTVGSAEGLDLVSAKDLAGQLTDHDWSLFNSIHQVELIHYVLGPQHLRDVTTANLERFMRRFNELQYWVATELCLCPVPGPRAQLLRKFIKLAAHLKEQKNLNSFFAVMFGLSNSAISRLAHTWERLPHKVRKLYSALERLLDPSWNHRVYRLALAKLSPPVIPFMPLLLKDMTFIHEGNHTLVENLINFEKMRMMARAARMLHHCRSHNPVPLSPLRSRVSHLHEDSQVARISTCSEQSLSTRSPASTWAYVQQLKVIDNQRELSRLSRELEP
N-terminal Xaa-Pro-Lys N-methyltransferase 1 (Homo sapiens), sequence (Q9BV86 whole entry, looked up): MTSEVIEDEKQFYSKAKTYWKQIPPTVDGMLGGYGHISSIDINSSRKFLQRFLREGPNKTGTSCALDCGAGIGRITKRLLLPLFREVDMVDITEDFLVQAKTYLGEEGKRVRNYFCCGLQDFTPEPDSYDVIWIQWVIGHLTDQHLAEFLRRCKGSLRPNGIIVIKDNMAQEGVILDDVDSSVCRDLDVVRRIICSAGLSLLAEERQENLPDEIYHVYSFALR
Rap guanine nucleotide exchange factor 4 (Homo sapiens), sequence (Q8WZA2 whole entry, looked up): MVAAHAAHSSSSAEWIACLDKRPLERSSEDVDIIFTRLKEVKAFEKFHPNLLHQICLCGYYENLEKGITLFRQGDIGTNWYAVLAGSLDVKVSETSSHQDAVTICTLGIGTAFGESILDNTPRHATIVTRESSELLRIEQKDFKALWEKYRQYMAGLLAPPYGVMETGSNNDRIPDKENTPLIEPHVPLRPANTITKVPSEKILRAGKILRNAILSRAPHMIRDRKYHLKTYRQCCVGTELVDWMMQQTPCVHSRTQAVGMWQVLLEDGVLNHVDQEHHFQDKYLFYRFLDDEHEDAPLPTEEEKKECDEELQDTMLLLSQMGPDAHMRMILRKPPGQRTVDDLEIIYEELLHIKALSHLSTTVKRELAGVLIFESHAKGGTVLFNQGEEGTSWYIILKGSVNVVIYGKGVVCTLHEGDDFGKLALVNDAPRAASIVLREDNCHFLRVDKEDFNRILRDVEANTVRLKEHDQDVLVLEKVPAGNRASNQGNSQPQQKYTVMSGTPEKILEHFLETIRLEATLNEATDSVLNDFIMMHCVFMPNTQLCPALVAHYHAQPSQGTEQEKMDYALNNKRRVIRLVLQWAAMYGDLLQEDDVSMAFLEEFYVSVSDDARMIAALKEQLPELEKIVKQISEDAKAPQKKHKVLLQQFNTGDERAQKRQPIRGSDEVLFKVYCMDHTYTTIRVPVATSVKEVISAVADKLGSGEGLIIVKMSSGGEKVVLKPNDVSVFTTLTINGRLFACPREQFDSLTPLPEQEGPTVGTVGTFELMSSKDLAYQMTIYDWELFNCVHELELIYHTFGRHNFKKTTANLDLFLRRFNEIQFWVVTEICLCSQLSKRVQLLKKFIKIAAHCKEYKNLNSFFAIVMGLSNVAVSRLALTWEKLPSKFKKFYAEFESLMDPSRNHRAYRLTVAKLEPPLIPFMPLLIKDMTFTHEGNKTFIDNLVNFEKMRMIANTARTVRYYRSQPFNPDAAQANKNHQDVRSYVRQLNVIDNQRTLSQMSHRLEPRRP

`C[C@@H]1CC[C@H]2[C@@H](C)C(=O)O[C@@H]3O[C@@]4(C)CC[C@@H]1[C@]32OO4`: the Potency result in [1] and in test [4] was “inactive” each time. In addition, the outcome in [2] and in test [3] was inactive. For the same compound, the activity change, negative = inhibition in test [5] is -32%. The Potency in [6] is 5.25 µM (active).
With `COc1cc(CC(C)N)cc2c1OCO2` (stereo not drawn), the Potency result in test [1] and in [7] was “inactive” in each case. Besides, the result in [2] and in test [3] was inactive.
Regarding `CC(=O)OC1(c2ccccc2)CCN(CCc2ccccc2)CC1`, the Potency result in test [1], in [8], in test [9] and in test [6] was “inactive” each time. Besides, the outcome in [2] was inactive.
Regarding `CN1CCc2cc(Cl)c(O)cc2[C@H]2c3ccccc3CC[C@@H]21`, the Potency entry in [1] and in test [7] was “inactive” each time. Besides, the call in test [3] was inactive. In addition, the Potency in [10] is 0.001 µM (active).
In the case of `CCc1cc(OC)c(C[C@H](C)N)cc1OC`, the Potency result in test [1], in [7] and in test [11] was “inactive” throughout. For the same compound, the outcome in test [2] and in test [3] was inactive. Also, in test [6], the Potency was 44.9 µM (active).
As to `CNC(C)Cc1ccccc1OC` (stereo not drawn), the Potency result in test [1], in test [7], in test [4] and in test [5] was “inactive” each time. In addition, the result in [2] and in test [3] was inactive.
Turning to `Cc1ncc2n1-c1ccc(Cl)cc1C(c1ccccc1F)=NC2`, the Potency entry in [1] was “inactive”. For the same compound, the result in test [2] and in test [3] was inactive. The Potency in test [9] is 23.7 µM (active); in [6] it was 13.3 µM (active).
For `c1ccc2c(c1)Sc1ccccc1N2CC1CN2CCC1CC2` (stereo not drawn), the Potency entry in test [1] and in test [7] was “inactive” each time. For the same compound, the result in test [2] was inactive. The results for the Potency in test [10] and in test [12] were 0.123 µM (active) and 0.383 µM (active), respectively.
Turning to `CCC1(CC)C(=O)NC(=O)NC1=O`, the outcome in test [2] and in [3] was inactive. Besides, the Potency result in [10], in test [8] and in [7] was “inactive” in each case.
`CC1Sc2c(C(=O)O)c(=O)c3cc(F)c(N4CCNCC4)cc3n21` (stereo not drawn): the Potency result in [1], in test [10], in test [7] and in test [9] was “inactive” in each case. In addition, the outcome in test [3] was inactive.
Regarding `CCN(CC)Cc1nccn1-c1ccc([N+](=O)[O-])cc1C(=O)c1ccccc1Cl`, the Potency result in [1] and in test [4] was “inactive” each time. Further, the outcome in [3] was inactive. Further, in [10], the Potency was 1.95 µM (active).
Regarding `C[C@]12CC[C@H]3[C@@H](CCC4=CC(=O)CC[C@@]43C)[C@@H]1CC[C@@H]2C(=O)O`, the Potency result in [1], in test [10], in test [7] and in test [9] was “inactive” in each case. Besides, the outcome in test [3] was inactive.
For `O=C(N[C@@H]1N=C(c2ccccc2F)c2cccc3c2N(CC3)C1=O)c1cc2ccccc2[nH]1`, the Potency entry in [1] and in [10] was “inactive” in each case.
For the compound `CCC(=O)C(CCN(C)C)(c1ccccc1)c1ccccc1`, the Potency entry in test [1] and in [4] was “inactive” in each case. For the same compound, the results for the Potency in test [10] and in test [12] were 5.49 µM (active) and 3.41 µM (active), respectively. Moreover, the activity change, negative = inhibition in test [5] is -43.2%.
As to `CCC1(c2ccccc2)CCC(=O)NC1=O` (stereo not drawn), the Potency result in [1], in [10] and in test [9] was “inactive” in each case.
In the case of `CC(CC(C#N)(c1ccccc1)c1ccccc1)N(C)C` (stereo not drawn), the Potency entry in test [1] and in test [7] was “inactive” each time. The Potency in test [10] was 5.61 µM (active); in [9], 17.2 µM (active).
Consider `Clc1ccc(CO/N=C(\Cn2ccnc2)c2ccc(Cl)cc2Cl)c(Cl)c1`, for which the Potency entry in test [1] is “inactive”. Moreover, the result in [13], in [14] and in [15] was inactive.
Regarding `CN(C)CCc1c[nH]c2cccc(O)c12`, the result in test [2] and in [3] was inactive. Further, the Potency in test [10] is 12.5 µM (active). Moreover, the Potency result in test [7] and in [11] was “inactive” throughout.
